This note sets out measurements from PubChem BioAssay (EPA / NIEHS).

A short description of test [1]: BSK_LPS_PGE2: BioMAP Diversity Plus: LPS Assay for Prostaglandin E2 (PGE2) Biomarker Activity (AID 2283082).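 For AC50: secreted prostaglandin E2 measured by ELISA in LPS-stimulated co-culture.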 The conditions noted are these: primary human HUVEC with PBMC; actives raise or lower the signal. A digest of the protocol:
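Compounds were added to the LPS co-culture of endothelium and PBMC, and PGE2 was measured by ELISA after 24 h. Responses in either direction were fitted with DMSO as baseline.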

Read-out in test [2]: Macrophage colony-stimulating factor (MCSF), CSF1 (gene 1435)
Briefly: BSK_LPS_MCSF: BioMAP Diversity Plus: LPS Assay for Macrophage colony-stimulating factor (MCSF) Biomarker Activity (AID 2283083). The conditions noted are these: primary human HUVEC with PBMC; actives raise or lower the signal. A digest of the protocol: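 Bidirectional fitting against DMSO was applied to M-CSF levels read by ELISA at 24 h post-dose. The system pairs human umbilical vein endothelium with peripheral blood mononuclear cells; parallel SRB staining tracked cytotoxicity.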

Read-out in test [3]: Tissue Factor, F3 (gene 2152)
Briefly: BSK_LPS_TissueFactor: BioMAP Diversity Plus: LPS Assay for Tissue Factor Biomarker Activity (AID 2283084). The conditions noted are these: primary human HUVEC with PBMC; actives raise or lower the signal. A digest of the protocol:
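Compound was added to an endothelial cell/PBMC co-culture, and after 24 h tissue factor (CD142) was read by ELISA. Gain or loss of signal was fitted against a DMSO baseline, and parallel SRB staining (560 nm) tracked overt cytotoxicity.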

Read-out in test [4]: Tumor necrosis factor (Homo sapiens) (UniProt P01375)
Briefly: BSK_LPS_TNFa: BioMAP Diversity Plus: LPS Assay for Tumour Necrosis Factor alpha (TNFa) Biomarker Activity (AID 2283085).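 For AC50: TNFa protein level quantified by ELISA in the co-culture.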 The settings on record: primary human HUVEC with PBMC; actives raise or lower the signal. The method in brief:
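Cells (umbilical vein endothelium plus peripheral blood mononuclear cells) were dosed with chemical, incubated 24 h, then TNFa was quantified by ELISA; values derive from bidirectional fitting with DMSO as baseline.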

Read-out in test [5]: Vascular cell adhesion molecule 1 (VCAM1), VCAM1 (gene 7412)
Briefly: BSK_LPS_VCAM1: BioMAP Diversity Plus: LPS Assay for Vascular cell adhesion molecule 1 (VCAM1) Biomarker Activity (AID 2283086). The settings on record: primary human HUVEC with PBMC; actives raise or lower the signal. The method in brief: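 Cells are dosed in an LPS-stimulated endothelial/mononuclear co-culture and, after 24 h, VCAM-1 is quantified by ELISA. Activity in either direction is fitted relative to the DMSO negative control.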

Read-out in another test: CD38, CD38 (gene 952)
Put plainly: BSK_SAg_CD38: BioMAP Diversity Plus: SAg Assay for CD38 Biomarker Activity (AID 2283087). The settings on record: primary human HUVEC with PBMC; actives raise or lower the signal. A digest of the protocol: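 CD38 quantified by ELISA (fluorescence) in a superantigen-activated endothelial cell–PBMC co-culture at 24 h post-dose. Activity fitted in both directions relative to DMSO; parallel SRB and Alamar Blue cytotoxicity read-outs.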

Read-out in the next test: CD40, CD40 (gene 958)
Briefly: BSK_SAg_CD40: BioMAP Diversity Plus: SAg Assay for CD40 Biomarker Activity (AID 2283088). The settings on record: primary human HUVEC with PBMC; actives raise or lower the signal. A digest of the protocol: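 CD40 is measured by fluorescence ELISA in an endothelial/PBMC primary human co-culture at 24 h post-dose. Fitting is bidirectional, DMSO baseline. Parallel SRB staining (560 nm) flags cytotoxicity.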

Read-out in the next test: CD69, CD69 (gene 969)
Put plainly: BSK_SAg_CD69: BioMAP Diversity Plus: SAg Assay for CD69 Biomarker Activity (AID 2283089).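 For AC50: cell surface CD69 protein quantified by ELISA with fluorescence detection.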 The settings on record: primary human HUVEC with PBMC; actives raise or lower the signal. The method in brief: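 Primary human vascular co-culture (umbilical vein endothelium with peripheral blood mononuclear cells) exposed to test chemical for 24 h. CD69 levels quantified by fluorescence ELISA; DMSO served as negative control for bidirectional fitting.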

Read-out in test [6]: Monocyte Chemoattractant Protein-1 (MCP1), CCL2 (gene 6347)
Briefly: BSK_SAg_MCP1: BioMAP Diversity Plus: SAg Assay for Monocyte Chemoattractant Protein-1 (MCP1) Biomarker Activity (AID 2283090). The conditions noted are these: primary human HUVEC with PBMC; actives raise or lower the signal. The method in brief:
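Values derive from bidirectional fitting of ELISA-measured MCP1 against DMSO controls. Readings were taken 24 h after dosing human vascular endothelial cells co-cultured with peripheral blood mononuclear cells under superantigen stimulation.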

Read-out in test [7]: E-selectin (Homo sapiens) (UniProt P16581)
Briefly: BSK_SAg_Eselectin: BioMAP Diversity Plus: SAg Assay for Eselectin Biomarker Activity (AID 2283091). The settings on record: primary human HUVEC with PBMC; actives raise or lower the signal. A digest of the protocol: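 Cell-surface E-selectin is read by ELISA at 24 h in the SAg co-culture of HUVEC and PBMC. Curves are fitted in both directions relative to DMSO. Parallel SRB total-protein staining tracks overt toxicity.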

Read-out in test [8]: Monokine induced gamma interferon (MIG), CXCL9 (gene 4283)
Put plainly: BSK_SAg_MIG: BioMAP Diversity Plus: SAg Assay for Monokine induced gamma interferon (MIG) Biomarker Activity (AID 2283092). The settings on record: primary human HUVEC with PBMC; actives raise or lower the signal. The method in brief:
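Endothelial cells and PBMC were co-cultured, exposed to test chemicals, and sampled 24 h later. MIG was measured by ELISA, and responses were fitted in both directions relative to DMSO.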

A short description of test [9]: BSK_SAg_PBMCCytotoxicity: PBMC Cytotoxicity Assessment in the BioMAP Diversity Plus: SAg Assay (AID 2283093).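 For AC50: PBMC superantigen activated with SEB plus TSST-1 one hour after compound addition.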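 Note: PBMC viability measured as Alamar Blue reduction fluorescence at 546/580 nm; fitted both ways against DMSO so a hit may be loss or gain of signal.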 The settings on record: primary human HUVEC with PBMC. A digest of the protocol: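 Alamar Blue reduction (6 h, ex/em 546/580 nm) read after 90 h culture of PBMC pre-dosed 1 h then stimulated with SEB plus TSST-1, 20 ng/mL each. Gain or loss of signal fitted relative to DMSO.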

Read-out in test [10]: Interleukin-8 (IL8), CXCL8 (gene 3576)
Put plainly: BSK_SAg_IL8: BioMAP Diversity Plus: SAg Assay for Interleukin-8 (IL8) Biomarker Activity (AID 2283094). The settings on record: primary human HUVEC with PBMC; actives raise or lower the signal. A digest of the protocol: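 Chemicals were dosed onto a human endothelial–PBMC co-culture, and IL-8 was quantified by ELISA after 24 h. Both increases and decreases were fitted relative to DMSO.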

A short description of test [11]: BSK_SAg_Proliferation: Cell Proliferation Assessment in the BioMAP Diversity Plus: SAg Assay (AID 2283095).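 Note: relative cell number as total protein by SRB absorbance in sub-confluent culture.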 The conditions noted are these: primary human HUVEC with PBMC. The method in brief: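 Absorbance of sulforhodamine B at 560 nm reports total protein in a human vascular endothelial/PBMC co-culture after 96 h chemical exposure. Gain or loss of signal is fitted in both directions against DMSO.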

A short description of test [12]: BSK_SAg_SRB: Viability Assessment in the BioMAP Diversity Plus: SAg Assay (AID 2283096).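 Note: cells read one day after compound addition; hits may be either gain or loss of signal compared with DMSO.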 The settings on record: primary human HUVEC with PBMC. A digest of the protocol:
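SRB absorbance at 560 nm served as the viability read-out. Cells (HUVEC plus peripheral blood mononuclear cells) were TCA-fixed and stained 24 h post-dosing; activity fitted in both directions against DMSO controls.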

Test [13] has as its target human CYP2A6, CYP2A6 (gene 1548) (UniProt P11509). Briefly: NVS_ADME_hCYP2A6: NovaScreen (NVS) CYP450-related Enzyme Activity (ADME) Assay for human CYP2A6 (AID 2283099; active = hit-call score of the fitted dose curve at least 0.9, where 1 is the maximum). The method in brief:
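Compounds screened at 10 uM (duplicate) and, if active, titrated to a 20 uM top concentration against insect-cell-expressed CYP2A6. Loss of fluorescent product signal after 0.5 h, relative to acetonitrile baseline, indicates inhibition.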

The target in test [14] is human CYP1A2, CYP1A2 (gene 1544) (UniProt P05177). Put plainly: NVS_ADME_hCYP1A2: NovaScreen (NVS) CYP450-related Enzyme Activity (ADME) Assay for human CYP1A2 (AID 2283102; active = hit-call score of the fitted dose curve at least 0.9, where 1 is the maximum;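 for AC50: fluorescence from turnover of a fluorogenic substrate by recombinant insect-cell CYP1A2; potency for inhibition since loss of fluorescence marks reduced CYP1A2 activity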). The method in brief:
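Enzyme activity of insect-cell-expressed human CYP1A2 measured by fluorescence 0.5 h after compound addition, relative to acetonitrile. Compounds first tested in duplicate at 10 uM, actives followed up in concentration series.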

The target in test [15] is human CYP1A1, CYP1A1 (gene 1543) (UniProt P04798). Briefly: NVS_ADME_hCYP1A1: NovaScreen (NVS) CYP450-related Enzyme Activity (ADME) Assay for human CYP1A1 (AID 2283100; active = hit-call score of the fitted dose curve at least 0.9, where 1 is the maximum). The method in brief:
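Chemicals were first tested in duplicate at 10 uM, and those passing a 30% inhibition threshold were rerun as concentration series topping at 20 uM. Fluorescence read-out of recombinant enzyme turnover after 1 h, relative to acetonitrile.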

Test [16] has as its target human CYP2B6, CYP2B6 (gene 1555) (UniProt P20813). Briefly: NVS_ADME_hCYP2B6: NovaScreen (NVS) CYP450-related Enzyme Activity (ADME) Assay for human CYP2B6 (AID 2283101; active = hit-call score of the fitted dose curve at least 0.9, where 1 is the maximum). The method in brief:
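Cell-free recombinant enzyme assay with a fluorogenic substrate; fluorescence intensity read 1 hour after dosing. Loss of signal relative to acetonitrile negative control indicates inhibition. Primary screen run in duplicate at 10 uM, actives then tested in concentration series.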

Inconclusive results are not listed. The source made the active and inactive calls. Rule for the calls, unless noted: active = hit-call score of the fitted dose curve at least 0.9, where 1 is the maximum; inactive = score below 0.9.

Sequence of E-selectin (Homo sapiens) (P16581 whole entry, looked up): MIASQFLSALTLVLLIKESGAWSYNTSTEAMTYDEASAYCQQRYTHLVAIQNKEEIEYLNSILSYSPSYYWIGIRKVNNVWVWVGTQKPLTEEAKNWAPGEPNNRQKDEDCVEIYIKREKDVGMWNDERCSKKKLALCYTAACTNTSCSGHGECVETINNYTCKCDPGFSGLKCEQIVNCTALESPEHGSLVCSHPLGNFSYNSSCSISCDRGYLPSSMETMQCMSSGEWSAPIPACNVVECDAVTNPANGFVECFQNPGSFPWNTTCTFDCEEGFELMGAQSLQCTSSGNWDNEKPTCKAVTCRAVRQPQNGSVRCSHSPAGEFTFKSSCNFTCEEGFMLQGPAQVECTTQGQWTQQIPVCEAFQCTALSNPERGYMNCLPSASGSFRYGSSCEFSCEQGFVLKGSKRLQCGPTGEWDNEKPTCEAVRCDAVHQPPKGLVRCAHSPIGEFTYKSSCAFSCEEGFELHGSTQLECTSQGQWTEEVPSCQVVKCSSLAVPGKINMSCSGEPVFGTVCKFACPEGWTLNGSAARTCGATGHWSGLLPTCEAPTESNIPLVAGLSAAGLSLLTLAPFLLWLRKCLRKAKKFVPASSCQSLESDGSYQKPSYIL
Sequence of human CYP2A6, CYP2A6 (gene 1548) (P11509 whole entry, looked up): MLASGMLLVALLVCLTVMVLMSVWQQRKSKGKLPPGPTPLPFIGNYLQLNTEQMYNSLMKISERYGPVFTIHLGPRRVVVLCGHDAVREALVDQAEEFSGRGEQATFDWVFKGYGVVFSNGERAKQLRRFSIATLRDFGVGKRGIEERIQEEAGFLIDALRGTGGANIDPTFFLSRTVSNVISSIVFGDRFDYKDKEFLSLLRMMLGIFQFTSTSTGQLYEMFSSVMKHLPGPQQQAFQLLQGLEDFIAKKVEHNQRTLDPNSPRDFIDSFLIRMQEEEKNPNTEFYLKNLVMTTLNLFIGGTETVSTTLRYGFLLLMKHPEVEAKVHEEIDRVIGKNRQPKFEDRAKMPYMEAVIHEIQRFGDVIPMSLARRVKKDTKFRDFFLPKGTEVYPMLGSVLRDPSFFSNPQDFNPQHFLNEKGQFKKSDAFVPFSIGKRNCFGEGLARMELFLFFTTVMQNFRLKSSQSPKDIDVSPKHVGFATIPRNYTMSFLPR
Sequence of Tumor necrosis factor (Homo sapiens) (P01375 whole entry, looked up): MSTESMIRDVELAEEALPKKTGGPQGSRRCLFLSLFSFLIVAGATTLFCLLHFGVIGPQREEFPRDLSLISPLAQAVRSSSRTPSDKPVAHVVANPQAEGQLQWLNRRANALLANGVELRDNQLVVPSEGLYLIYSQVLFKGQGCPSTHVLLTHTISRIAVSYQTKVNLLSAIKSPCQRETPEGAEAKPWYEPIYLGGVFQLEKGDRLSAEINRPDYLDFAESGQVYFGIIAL
Sequence of human CYP1A2, CYP1A2 (gene 1544) (P05177 whole entry, looked up): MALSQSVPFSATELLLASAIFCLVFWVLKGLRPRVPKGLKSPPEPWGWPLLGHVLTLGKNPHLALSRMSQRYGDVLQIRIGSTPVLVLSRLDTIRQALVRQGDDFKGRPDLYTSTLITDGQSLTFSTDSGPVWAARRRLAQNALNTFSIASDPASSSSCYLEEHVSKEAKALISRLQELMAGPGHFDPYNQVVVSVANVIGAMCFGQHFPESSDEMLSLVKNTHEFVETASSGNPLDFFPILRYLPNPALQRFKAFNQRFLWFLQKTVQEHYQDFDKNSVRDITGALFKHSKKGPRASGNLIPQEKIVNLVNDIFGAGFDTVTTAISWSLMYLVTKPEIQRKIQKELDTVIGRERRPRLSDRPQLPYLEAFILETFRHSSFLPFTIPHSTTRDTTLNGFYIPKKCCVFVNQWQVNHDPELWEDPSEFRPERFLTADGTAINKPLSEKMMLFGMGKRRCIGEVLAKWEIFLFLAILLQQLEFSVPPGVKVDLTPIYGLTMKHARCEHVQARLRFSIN
Sequence of human CYP1A1, CYP1A1 (gene 1543) (P04798 whole entry, looked up): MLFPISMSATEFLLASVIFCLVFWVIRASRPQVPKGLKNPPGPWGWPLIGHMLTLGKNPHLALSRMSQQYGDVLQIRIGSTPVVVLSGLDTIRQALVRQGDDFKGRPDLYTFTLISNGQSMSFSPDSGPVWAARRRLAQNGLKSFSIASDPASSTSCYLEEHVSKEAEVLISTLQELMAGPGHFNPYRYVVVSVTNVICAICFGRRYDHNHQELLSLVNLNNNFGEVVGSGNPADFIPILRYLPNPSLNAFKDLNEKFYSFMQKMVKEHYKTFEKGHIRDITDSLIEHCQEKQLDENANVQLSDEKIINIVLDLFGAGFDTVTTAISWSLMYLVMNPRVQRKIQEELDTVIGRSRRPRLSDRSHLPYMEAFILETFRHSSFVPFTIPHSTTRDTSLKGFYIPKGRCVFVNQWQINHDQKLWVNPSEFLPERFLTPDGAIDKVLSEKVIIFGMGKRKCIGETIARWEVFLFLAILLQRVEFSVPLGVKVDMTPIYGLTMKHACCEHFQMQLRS
Sequence of human CYP2B6, CYP2B6 (gene 1555) (P20813 whole entry, looked up): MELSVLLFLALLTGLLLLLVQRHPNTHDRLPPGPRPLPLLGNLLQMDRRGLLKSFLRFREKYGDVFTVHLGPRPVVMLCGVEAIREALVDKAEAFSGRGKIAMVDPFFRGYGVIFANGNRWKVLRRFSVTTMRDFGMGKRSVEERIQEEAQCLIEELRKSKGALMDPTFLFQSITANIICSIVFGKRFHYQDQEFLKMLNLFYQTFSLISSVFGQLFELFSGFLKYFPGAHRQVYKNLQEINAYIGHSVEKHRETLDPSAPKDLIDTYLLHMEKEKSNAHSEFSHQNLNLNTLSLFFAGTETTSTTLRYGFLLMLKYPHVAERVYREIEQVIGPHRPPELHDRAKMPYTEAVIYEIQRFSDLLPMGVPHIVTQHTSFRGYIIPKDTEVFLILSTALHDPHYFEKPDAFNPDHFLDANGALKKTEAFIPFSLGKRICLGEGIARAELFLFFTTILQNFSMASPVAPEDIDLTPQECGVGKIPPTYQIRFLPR

Regarding `C[N+](C)(C)CC1CO1` (stereo not given), the outcome in test [1] is “inactive”; in test [2], “inactive”; in test [3], “inactive”; in test [4] it was “inactive”; in test [5], “inactive”; in the test with CD38, CD38 (gene 952), “inactive”. In addition, the outcome in the test with CD40, CD40 (gene 958) is “inactive”; with CD69, CD69 (gene 969), “inactive”; in test [6] it was “inactive”; in [7] it was “inactive”; in [8], “inactive”; in test [9] it was “inactive”. Further, the result in [10], in test [11], in test [12] and in test [13] was inactive.
Take `c1ccc2c(c1)-c1cccc3cccc-2c13`: the outcome was “inactive” in test [1]; “inactive” in [2]; “inactive” in test [3]; “inactive” in test [5]; “inactive” in the test with CD38, CD38 (gene 952); “inactive” with CD69, CD69 (gene 969). For the same molecule, the result in test [6], in [8], in [9] and in test [11] was inactive. The concentration at half-maximal activity (AC50) in [4] is 4.36 µM (active); in the test with CD40, CD40 (gene 958), 31.2 µM (active); in test [7] it was 31.6 µM (active); in test [10] it was 32.2 µM (active); in [12], 29.5 µM (active); in [14] it was 7.21 µM (active).
As to `CCCCOC(=O)c1ccccc1C(=O)OCc1ccccc1`, the half-maximal activity concentration (AC50) in test [1] is 8.72 µM (active); in [5], 10.7 µM (active); in test [10], 20 µM (active); in test [11], 20 µM (active); in [12], 10.8 µM (active); in test [14], 6.71 µM (active). Moreover, the outcome in test [2] was “inactive”; in test [3], “inactive”; in [4], “inactive”; in the test with CD38, CD38 (gene 952), “inactive”; with CD40, CD40 (gene 958) it was “inactive”; in the test with CD69, CD69 (gene 969), “inactive”. The result in [6], in test [7], in [8] and in [9] was inactive.
On to `O=C(N[C@H](c1ccccc1)[C@@H]1CN2CCC1CC2)c1c(Cl)ccc(C(F)(F)F)c1Cl`, for which the concentration at half-maximal activity (AC50) in [1] was 4.3 µM (active); in test [5], 17.7 µM (active); with CD38, CD38 (gene 952) it was 29.7 µM (active); in the test with CD69, CD69 (gene 969), 29.7 µM (active); in [9], 14.7 µM (active); in [10] it was 20.2 µM (active). For the same molecule, in test [11], the AC50 is 29.7 µM (active). For the same molecule, the outcome was “inactive” in [2]; “inactive” in test [3]; “inactive” in [4]; “inactive” in the test with CD40, CD40 (gene 958); “inactive” in test [6]; “inactive” in [7]. Moreover, the result in test [8], in test [12] and in test [13] was inactive.
With `O=C(Nc1ccccc1)c1ccccc1I`, the outcome in test [1] is “inactive”; in test [2], “inactive”; in test [3], “inactive”; in [4], “inactive”; in [5], “inactive”; with CD38, CD38 (gene 952), “inactive”. Also, the outcome in the test with CD40, CD40 (gene 958) is “inactive”; with CD69, CD69 (gene 969), “inactive”; in test [6] it was “inactive”; in test [7], “inactive”; in [8] it was “inactive”; in test [9] it was “inactive”. Further, the result in [10], in [11], in test [12], in [15] and in test [14] was inactive.
For `[Cl-].[Cl-].[Hg+2]`, the result in test [1], in test [6], in test [8], in test [10] and in test [12] was inactive. Moreover, the concentration at half-maximal activity (AC50) in test [2] was 31.7 µM (active); in test [3] it was 32.9 µM (active); in test [4], 33 µM (active); in test [5] it was 28.2 µM (active); with CD38, CD38 (gene 952), 36.6 µM (active); with CD40, CD40 (gene 958) it was 32 µM (active). The AC50 was 36.8 µM (active) with CD69, CD69 (gene 969); 20 µM (active) in test [7]; 31 µM (active) in test [9]; 22.7 µM (active) in test [11]; 14.8 µM (active) in test [13]; 14.3 µM (active) in [15]. Moreover, the half-maximal activity concentration (AC50) was 9.16 µM (active) in test [16] and 0.998 µM (active) in test [14].

For orientation: AC50 means the concentration at which the activity in the assay is half-maximal.
